Shown are actives, neighbours in structure and some others; about 2.8% of the full set was active somewhere.
Peg3 prom inh – Peg3 promoter activity inhibition. 1.7% of 360,000 active. inhibition, % at 20 µM. HeLa PEG-Prom luciferase reporter, luminescence, overnight. AID 588405;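 active = inhibition of at least 50% at 20 µM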
CF NFkB inh – inhibitors of cystic fibrosis induced NF-kB. AID 588850. inhibition, % at 5 µM. 0.86% of 360,000 active. KKLEB NF-kB-GFP reporter, PAF-induced, GFP fluorescence overnight;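 active = at least 50% inhibition at 5 µM, scaled per plate between neutral and stimulator controls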;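 note: PAF is a Pseudomonas aeruginosa culture filtrate used as stimulus; plate controls were PAF-stimulated DMSO wells for no effect and unstimulated DMSO wells for full effect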
KKLEB tox – CF airway cell cytotoxicity counter-screen | KKLEB CF airway cells viability, ATPlite luminescence, overnight; hits give low values; cells stimulated with P. aeruginosa culture filtrate | activity change (cytotoxicity), % at 5 µM | 0.36% of 360,000 active | AID 602141;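 active = corrected activity change at or below -50% at 5 µM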
TRPM1 prom inh – reduces MITF-dependent TRPM1 promoter luciferase signal; SK-MEL-5 TRPM1 promoter luciferase, 24 h; inhibition, % at 12.5 µM; 0.83% of 330,000 active; AID 488899;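 active = mean inhibition across replicates of 60% or more, whatever share of single replicates reaches that level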
HIF-2a block – blocks HIF-2a reporter activity; AID 624352; inhibition, % at 18.8 µM; 0.72% of 360,000 active; 786-0 RCC cells HIF-2a reporter, luciferase luminescence, overnight;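 active = inhibition of the luminescence signal of 40% or more relative to plate controls, in a single-dose primary screen at 18.75 µM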
Shn3 3UTR inh – Schnurri-3 reporter inhibition in Clone20 osteoblasts. Clone20 osteoblast Shn3 3'UTR firefly luciferase, 24 h. inhibition, % at 12.5 µM. 0.52% of 360,000 active. AID 588674;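 active = mean inhibition of at least 75% with every replicate also reaching 75%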;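 note: 0% = median of neutral control wells and 100% = pilot-screen positive control compound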
CF NFkB inh conf – CF NF-kB inhibition confirmation, single concentration; shares compounds with CF NFkB inh; KKLEB CF airway cells, PAF-induced NF-kB-GFP fluorescence, overnight; inhibition, % at 5 µM; 64% of 1,300 active; in the data active = inhibition above about 40%;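 note: stimulus PAF is a Pseudomonas aeruginosa filtrate and not platelet activating factor; plate controls were DMSO wells with stimulus for no effect and unstimulated DMSO wells for full effect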
Numbers without * were called inactive; . = not tested or not shown; ! = not active in a repeat.

SMILES | Peg3 prom inh | CF NFkB inh | KKLEB tox | TRPM1 prom inh | HIF-2a block | Shn3 3UTR inh | CF NFkB inh conf
N#CC(C#N)=C1SC(=Nc2ccccc2)C(=Nc2ccccc2)N1c1ccccc1 | 89* | 67* | -42 | -2 | -66 | 37 | 79*
Cc1ccc(Cc2c(-c3ccco3)nc3c(C)cc(Br)cn23)cc1 | -60 | 51* | -16 | . | -1 | -14 | -14
O=C(Nc1ccccc1N1CCOCC1)c1cc(-c2ccco2)nc2ccccc12 | 60* | 75* | -13 | 7 | -7 | 18 | 87*
O=C(O)CCN1C(=O)/C(=C\c2ccncc2)SC1=S | 14 | 17 | 0 | -7 | 15 | -66 | .
Cc1cccc(OCC(=O)Nc2ccc3c(c2)nc2n3CCOC2)c1 | -81 | -10 | -3 | -5 | -30 | 6 | .
O=C(N/N=C/c1ccc([N+](=O)[O-])o1)c1ccncc1 | 2 | -15 | -5 | . | -1 | 6 | .
C=CC(=O)N1c2ccccc2Sc2ccc(NC(=O)OCC)cc21 | 95* | 80* | -20 | 23 | 15 | 13 | -116
Cc1nnc(N2CCCC(C(=O)NCc3cccc(F)c3)C2)c2nn(-c3ccccc3)c(C)c12 (stereo not given) | 19 | 4 | -5 | 30 | 1 | 47 | .
Nc1nccc(SCc2ccc(Cl)cc2Cl)n1 | 11 | 57* | -15 | 5 | -34 | 42 | 55*
COc1ccc(-n2c(C)cc3cc(OC(C)=O)ccc32)cc1 | -138 | 57* | -11 | -22 | -76 | 0 | 58*
COc1ccc(CCCNC(=O)C2(C)Cc3c(-c4cccc(C(N)=O)c4)ccnc3O2)cc1 (stereo not given) | 13 | -34 | -1 | . | -3 | 11 | .
O=C(NC1CCCCCC1)c1c2c(nc3ccccc13)CCN(Cc1ccccc1)C2 | 10 | 10 | -14 | 7 | 4 | -3 | .
CC1C(=O)N(Cc2cn(CCC3OCCO3)nn2)CCS(=O)(=O)N1Cc1ccc(-c2ccc(F)nc2)cc1 (stereo not given) | 0 | -27 | 17 | . | 10 | 1 | .
O=[N+]([O-])c1cc([N+](=O)[O-])c2oc(-c3ccccc3)c(Br)c2c1O | 21 | 50* | -22 | 9 | -16 | 1 | 87*
CCOC(=O)/C(=N\Nc1ccccc1Cl)N(C)C1CCCCC1 | 11 | 10 | -6 | 8 | -7 | 13 | .
CCN(CC)CCCNc1ncnc2scc(-c3ccc(F)cc3)c12 | 8 | -5 | -1 | 5 | 16 | -5 | .
COc1ccc(C(C[N+](=O)[O-])c2c(-c3ccccc3)cc3ccccn23)cc1OC (stereo not given) | 6 | 7 | 1 | 1 | 4 | -14 | .
CC(C)(C)S(=O)N1Cc2cc(C(=O)NCC(F)(F)F)nc(-c3cccc(-c4cccc(F)c4)c3)c2[C@@H]1CCO (stereo not given in full) | 69* | 78* | -10 | . | 15 | 25 | 65*
O=C(C#Cc1ccccc1)c1ccccc1 | 100* | 99* | -28 | . | 6 | 99* | 44*
COc1ccc(/C=C/C(=O)c2ccc([N+](=O)[O-])o2)cc1 | 101* | 51* | -19 | . | -19 | 50 | -203
CN(C)CCNC(=O)C(=O)c1c(-c2ccccc2)cc2ccccn12 | -6 | -8 | -22 | 3 | 4 | 3 | .
COc1cc2cncc(Cc3ccc(Cl)cc3)c2cc1OC | 6 | 72* | -14 | -27 | 9 | 45 | 87*
O=C(c1ccccc1)c1c[nH]c(C(=O)C(Cl)(Cl)Cl)c1 | 40 | -35 | 11 | 5 | -5 | -6 | .
CN(Cc1ccc(Cl)cc1)C(c1cc2ccccc2o1)c1nnnn1C(C)(C)C (stereo not given) | . | . | . | . | 0 | . | .
FC(F)(F)C(F)(F)C(F)(F)c1nc2nc(Cl)c(Cl)nc2[nH]1 | -25 | 14 | 2 | . | 2 | -5 | .
SMILES | Peg3 prom inh | CF NFkB inh | KKLEB tox | TRPM1 prom inh | HIF-2a block | Shn3 3UTR inh | CF NFkB inh conf
CC(C)OC(=O)c1cccc(C(=O)Nc2cccc(NC(=O)c3cccc(C(=O)OC(C)C)n3)n2)n1 | 46 | 57* | -4 | 0 | 12 | 28 | 62*
COc1ccccc1N1CCN(C(=O)c2ccc3c(Cl)c4c(nc3c2)CCCC4)CC1 | 27 | 53* | -12 | . | -5 | -10 | -95
COC(=O)C[C@@H]1CC[C@H](NS(=O)(=O)c2ccccc2F)[C@@H](CO)O1 | . | . | . | . | 7 | . | .
CCC(=O)OC1(C(C)=O)CCC2C3CCC4=CC(=O)CCC4(C)C3CCC21C (stereo not given) | -5 | 51* | -5 | 12 | 14 | 18 | -89
COc1ccc(-c2nc(NC(=O)c3ccc(OCC(=O)Nc4ccc(F)cc4)c(OC)c3)sc2C)cc1 | 18 | 54* | -45 | 32 | 8 | 58 | 72*
COc1ccc(C(=O)/C=C/C(=O)N(Cc2ccc(F)cc2)C(C(=O)NC2CCCCC2)c2ccncc2)c(O)c1 (stereo not given) | 14 | 6 | -26 | 4 | 27 | 24 | .
Cc1cccc(CCNC(=O)C2CCC(=O)N(Cc3ccccc3F)C2)n1 (stereo not given) | 0 | 0 | -8 | 10 | -7 | 5 | .
O=C(Nc1ccc(N2CCN(C(=O)c3ccccc3F)CC2)cc1)c1cncc(Br)c1 | 8 | 69* | -1 | 5 | 20 | 15 | 76*
COc1ccc(C(CCNCc2ccccc2)c2ccc(F)cc2)cc1 (stereo not given) | 37 | -4 | -8 | 10 | 1 | 18 | .
Nc1c(C(=O)Nc2ccccc2)sc2nc3c(c(-c4ccco4)c12)CCCC3 | -52 | 51* | -34 | -20 | -164 | 11 | 34
O=C(CNc1cccc(S(=O)(=O)N2CCCC2)c1)Nc1ccc(C(F)(F)F)cc1 | 37 | -11 | -10 | 20 | 21 | 70 | .
COc1cccc(-c2ccc3ncnc(NCc4cccc(C)c4)c3c2)c1 | 19 | 69* | -8 | 0 | 24 | 9 | 62*
O=C(c1c[nH]c2ccccc12)C(Cl)c1ccccc1 (stereo not given) | 10 | 63* | -33 | 13 | -30 | 17 | 42*
CCN(CC)CCNc1cc(C)c(C#N)c2nc3ccccc3n12 | 7 | -21 | -4 | 15 | 2 | -28 | .
